Where “and” joins values, the source holds several entries; their conditions need not be identical. Equal values may be shown once. Calls of active or inactive are those of the source. Where a call stands in place of a potency, no number is given. Unless noted, calls come from the whole dose curve; as a rule, active = well fitted curve in the direction sought with a large enough effect in the repeat runs; inconclusive = weak or mixed curves; inactive = no such curve, though single readings can be large; an effect the other way counts as inactive or inconclusive.
Assays:
[1] = qHTS assay to identify small molecule antagonists of the glucocorticoid receptor (GR) signaling pathway - cell viability counter screen (AID 720693); note: nearly all actives have a fitted effect of over 55% in size; note: potency is the fitted concentration of half-maximal effect
[2] = qHTS assay for identifying genotoxic compounds that show differential cytotoxicity against isogenic chicken DT40 cell lines with known DNA damage response pathways - wild type cell line (AID 743012); note: nearly all actives have a fitted effect of over 60% in size; note: potency is the fitted concentration of half-maximal effect
Summary of the method: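 Viability by ATP luminescence (CellTiter-Glo, 30 min RT) after 40 h compound treatment at 37 C/5% CO2, using 300 parental DNA repair-proficient DT40 cells per well.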

[3] = qHTS assay for identifying genotoxic compounds that show differential cytotoxicity against isogenic chicken DT40 cell lines with known DNA damage response pathways - Rev3 mutant cell line (AID 743014); note: nearly all actives have a fitted effect of over 55% in size; note: potency is the fitted concentration of half-maximal effect
[4] = qHTS assay for identifying genotoxic compounds that show differential cytotoxicity against isogenic chicken DT40 cell lines with known DNA damage response pathways - Rad54/Ku70 mutant cell line (AID 743015); note: nearly all actives have a fitted effect of over 60% in size; note: potency is the fitted concentration of half-maximal effect
[5] = qHTS assay to identify small molecule antagonists of the androgen receptor (AR) signaling pathway - cell viability counter screen (AID 743033; note: nearly all actives have a fitted effect of over 45% in size; note: potency is the fitted concentration of half-maximal effect)
[6] = target: Androgen receptor (Homo sapiens) (UniProt P10275); assay: qHTS assay to identify small molecule agonists of the androgen receptor (AR) signaling pathway using the MDA cell line (AID 743040; note: nearly all actives have a fitted effect of over 20% in size)
Androgen receptor (Homo sapiens), sequence (P10275 whole entry, looked up): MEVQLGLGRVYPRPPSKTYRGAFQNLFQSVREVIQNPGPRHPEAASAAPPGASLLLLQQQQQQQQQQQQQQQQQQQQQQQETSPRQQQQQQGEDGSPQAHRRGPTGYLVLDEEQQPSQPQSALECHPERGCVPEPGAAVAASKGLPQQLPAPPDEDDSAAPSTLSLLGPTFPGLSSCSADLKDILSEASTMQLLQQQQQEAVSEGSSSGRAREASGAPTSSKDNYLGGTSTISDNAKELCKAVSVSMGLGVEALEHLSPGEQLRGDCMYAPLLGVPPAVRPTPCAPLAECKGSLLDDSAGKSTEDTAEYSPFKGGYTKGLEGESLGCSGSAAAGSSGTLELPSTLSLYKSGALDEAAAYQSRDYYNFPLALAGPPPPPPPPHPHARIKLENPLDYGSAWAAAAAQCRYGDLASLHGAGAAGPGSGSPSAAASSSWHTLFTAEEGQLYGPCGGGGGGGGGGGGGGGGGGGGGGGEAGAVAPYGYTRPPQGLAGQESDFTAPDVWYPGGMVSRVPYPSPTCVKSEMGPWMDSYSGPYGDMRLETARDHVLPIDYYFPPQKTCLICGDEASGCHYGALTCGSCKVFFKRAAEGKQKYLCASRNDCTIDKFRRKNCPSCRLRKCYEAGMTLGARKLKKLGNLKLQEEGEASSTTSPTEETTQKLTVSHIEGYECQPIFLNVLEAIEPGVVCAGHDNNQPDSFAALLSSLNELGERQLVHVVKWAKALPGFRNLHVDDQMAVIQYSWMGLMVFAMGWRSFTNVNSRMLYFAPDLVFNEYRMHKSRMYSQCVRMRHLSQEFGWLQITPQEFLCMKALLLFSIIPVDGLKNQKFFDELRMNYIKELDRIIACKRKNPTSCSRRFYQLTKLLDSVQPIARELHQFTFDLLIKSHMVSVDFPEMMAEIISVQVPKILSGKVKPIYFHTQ
Summary of the method: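 Agonist activity is measured as luciferase luminescence in human MDA-kb2 cells whose MMTV reporter responds to both AR and GR. Compounds in DMSO incubate 16 h at 37C, 0% CO2, and ONE-Glo is read after 30 min.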

[7] = qHTS assay to identify small molecule antagonists of the androgen receptor (AR) signaling pathway using the MDA cell line - cell viability counter screen (AID 743041; note: nearly all actives have a fitted effect of over 45% in size; note: potency is the fitted concentration of half-maximal effect)
Summary of the method: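 qHTS viability read-out; MDA-kb2 AR-luc; R1881-stimulated; 16 h exposure at 37C, 0% CO2; CellTiter-Fluor, 30 min; fluorescence intensity.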

[8] = qHTS assay to identify small molecule antagonists of the thyroid receptor (TR) signaling pathway - cell viability counter screen (AID 743064); note: nearly all actives have a fitted effect of over 50% in size; note: potency is the fitted concentration of half-maximal effect
Summary of the method: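 In rat pituitary GH3.TRE-Luc reporter cells co-exposed to compound and 1 nM T3 for 23.5 h, cytotoxicity was assessed with CellTiter-Fluor in the same wells, read by fluorescence.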

[9] = qHTS assay to identify small molecule antagonists of the thyroid receptor (TR) signaling pathway (AID 743065); note: nearly all actives have a fitted effect of over 55% in size; note: potency is the fitted concentration of half-maximal effect
Summary of the method: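 GH3.TRE-Luc rat pituitary cells carrying two TR response elements driving luciferase were plated for 4 h, given compound plus 1 nM T3 (final), and incubated 23.5 h at 37 C. ONE-Glo luminescence measured reporter inhibition; CellTiter-Fluor fluorescence tracked cytotoxicity.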

[10] = target: Estrogen receptor (Homo sapiens) (UniProt P03372); assay: qHTS assay to identify small molecule antagonists of the estrogen receptor alpha (ER-alpha) signaling pathway (AID 743069; active = well fitted curve in the direction sought with a large enough effect in the signal ratio in the repeat runs, not every such curve was filed as active; inconclusive = weak or mixed curves, or effect the other way; inactive = no such curve, though single readings can be large or run the other way; the % refers to the signal ratio; note: potency is the fitted concentration of half-maximal effect)
Estrogen receptor (Homo sapiens), sequence (P03372 whole entry, looked up): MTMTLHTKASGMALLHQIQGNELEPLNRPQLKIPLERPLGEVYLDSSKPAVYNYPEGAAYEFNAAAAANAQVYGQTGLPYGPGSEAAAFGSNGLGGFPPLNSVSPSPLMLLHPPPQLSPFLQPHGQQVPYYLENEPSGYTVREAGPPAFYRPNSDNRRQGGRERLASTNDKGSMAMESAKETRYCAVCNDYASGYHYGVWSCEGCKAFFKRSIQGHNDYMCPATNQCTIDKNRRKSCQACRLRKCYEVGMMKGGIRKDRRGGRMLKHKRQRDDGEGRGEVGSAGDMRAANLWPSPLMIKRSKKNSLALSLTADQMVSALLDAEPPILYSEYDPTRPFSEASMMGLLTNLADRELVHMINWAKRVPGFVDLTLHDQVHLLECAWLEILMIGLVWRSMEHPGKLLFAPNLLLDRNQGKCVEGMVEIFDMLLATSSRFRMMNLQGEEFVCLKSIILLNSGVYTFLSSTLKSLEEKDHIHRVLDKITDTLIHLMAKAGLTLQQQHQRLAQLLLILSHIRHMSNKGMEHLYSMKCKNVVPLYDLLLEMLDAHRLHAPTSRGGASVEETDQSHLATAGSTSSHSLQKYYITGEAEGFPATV
Summary of the method: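 Screening used a UAS-driven beta-lactamase reporter integrated into HEK293 cells expressing ER-alpha, stimulated with 17beta-estradiol alongside test compounds over 18 hr at 37C; signal came from LiveBLAzer B/G FRET fluorescence.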

[11] = qHTS assay to identify small molecule antagonists of the estrogen receptor alpha (ER-alpha) signaling pathway - cell viability counter screen (AID 743074; calls by dose curve; note: nearly all actives have a fitted effect of over 45% in size; note: potency is the fitted concentration of half-maximal effect)
[12] = target: Estrogen receptor (Homo sapiens) (UniProt P03372); assay: qHTS assay to identify small molecule agonists of the estrogen receptor alpha (ER-alpha) signaling pathway (AID 743075; calls by dose curve; note: potency is the fitted concentration of half-maximal effect)
[13] = target: Estrogen receptor (Homo sapiens) (UniProt P03372); assay: qHTS assay to identify small molecule agonists of the estrogen receptor alpha (ER-alpha) signaling pathway using the BG1 cell line (AID 743079); conditions: BG1Luc4E2 cells, ERE-luciferase agonist, 22 h; activation: at 70.3 µM (top of the series); note: nearly all actives have a fitted effect of over 20% in size; note: potency is the fitted concentration of half-maximal effect
[14] = qHTS assay to identify small molecule antagonists of the estrogen receptor alpha (ER-alpha) signaling pathway using the BG1 cell line - cell viability counter screen (AID 743081);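 note: compound given together with 17beta-estradiol as the ER stimulus; nearly all actives have a fitted effect of over 45% in size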; note: potency is the fitted concentration of half-maximal effect
[15] = target: Androgen receptor (Homo sapiens) (UniProt P10275); assay: qHTS assay to identify small molecule antagonists of the androgen receptor (AR) signaling pathway (AID 743035; active = well fitted inhibition curve with a large enough effect in the signal ratio in the repeat runs, not every such curve was filed as active; inconclusive = weak or mixed curves, or effect the other way; inactive = no such curve, though single readings can be large or run the other way; the % refers to the signal ratio; note: potency is the fitted concentration of half-maximal effect)
Summary of the method: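 Antagonist mode: AR-bla HEK293 cells co-treated with test compounds and agonist R1881 for 16 h at 37C, 5% CO2. Beta-lactamase activity read as FRET fluorescence after 2 h room-temperature substrate loading.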

[16] = target: Androgen receptor (Homo sapiens) (UniProt P10275); assay: qHTS assay to identify small molecule antagonists of the androgen receptor (AR) signaling pathway using the MDA cell line (AID 743042; note: nearly all actives have a fitted effect of over 55% in size; note: potency is the fitted concentration of half-maximal effect)
Summary of the method: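 MDA-kb2 cells (human breast carcinoma, stably carrying an MMTV-luciferase reporter responsive to AR and GR) were plated at 3,000 cells/well and preincubated 5 hr at 37C, then given compound plus R1881 agonist for 16 h. ONE-Glo luminescence was read.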

[17] = system: thyroid hormone receptor (rat, GH3 cells); assay: qHTS assay to identify small molecule agonists of the thyroid receptor (TR) signaling pathway (AID 743066; calls by dose curve)
[18] = qHTS assay to identify small molecule antagonists of the estrogen receptor alpha (ER-alpha) signaling pathway using the BG1 cell line (AID 743080; calls by dose curve;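 note: BG1 cells stimulated with 17beta-estradiol alongside compound; nearly all actives have a fitted effect of over 25% in size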; note: potency is the fitted concentration of half-maximal effect); conditions: BG1Luc4E2 ERE-luciferase antagonist mode, luminescence; activity change, negative = inhibition: at 70.3 µM (top of the series)
Summary of the method: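 BG1-Luc-4E2 cells (endogenous full-length ER-alpha, 4xERE luciferase) hormone-starved 5 days in charcoal-stripped FBS, plated 4,000/well for 24 h, then compound plus 17beta-estradiol for 21.5 h at 37 C; ONE-Glo luminescence read.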

[19] = target: Aromatase (Homo sapiens) (UniProt P11511); assay: qHTS assay to identify aromatase inhibitors (AID 743083); note: nearly all actives have a fitted effect of over 55% in size; note: potency is the fitted concentration of half-maximal effect
Aromatase (Homo sapiens), sequence (P11511 whole entry, looked up): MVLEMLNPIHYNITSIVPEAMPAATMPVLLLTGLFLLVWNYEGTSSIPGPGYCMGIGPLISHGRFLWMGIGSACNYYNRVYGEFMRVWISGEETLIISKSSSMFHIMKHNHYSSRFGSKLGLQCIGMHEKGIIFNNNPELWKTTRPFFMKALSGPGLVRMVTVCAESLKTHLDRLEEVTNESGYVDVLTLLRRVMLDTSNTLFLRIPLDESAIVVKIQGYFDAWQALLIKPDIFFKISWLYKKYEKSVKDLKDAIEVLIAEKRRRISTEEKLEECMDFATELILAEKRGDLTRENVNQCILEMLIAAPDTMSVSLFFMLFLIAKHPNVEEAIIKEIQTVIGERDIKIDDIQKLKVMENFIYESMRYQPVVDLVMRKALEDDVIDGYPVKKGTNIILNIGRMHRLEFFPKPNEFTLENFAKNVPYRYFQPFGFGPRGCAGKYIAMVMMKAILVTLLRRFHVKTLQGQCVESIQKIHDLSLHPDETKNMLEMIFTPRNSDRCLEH

[20] = qHTS assay to identify aromatase inhibitors - cell viability counter screen (AID 743084); note: potency is the fitted concentration of half-maximal effect

SMILES	Potency [1]	Potency [2]	Potency [3]	Potency [4]	Potency [5]	Potency [6]	Potency [7]	Potency [8]	Potency [9]	Potency [10]	Potency [11]	Potency [12]	Potency [13]	Potency [14]	Potency [15]	Potency [16]	Potency [17]	Potency [18]	Potency [19]	Potency [20]
NC(=O)C(=O)N/N=C/c1ccc([N+](=O)[O-])o1	inactive	10.6 µM (active)	11.9 µM (active)	16.8 µM (active)	inactive	inactive	inactive	26.6 µM (active)	21.1 µM (active)	inactive	inactive	inactive	inactive	inactive						
CCN=c1cc2oc3cc(NCC)c(C)cc3c(-c3ccccc3C(=O)OCC)c-2cc1C	21.8 µM (active) and 21.9 µM (active)	484 nM (active) and 172 nM (active)	384 nM (active) and 137 nM (active)	305 nM (active) and 109 nM (active)	689 nM (active) and 1.23 µM (active)	inactive	683 nM (active) and 386 nM (active)	1.08 µM (active) and 1.22 µM (active)	609 nM (active) and 1.09 µM (active)	48.8 nM [inconclusive] (active) and 155 nM [inconclusive] (active)	24.5 µM (active) and 21.9 µM (active)	inactive		3.84 µM (active) and 5.45 µM (active)	154 nM (active)	108 nM (active) and 96.9 nM (active)	inactive	172 nM (active) and 217 nM (active)	193 nM (active) and 137 nM (active)	1.21 µM (active) and 1.93 µM (active)
O=C(O)CCCCCCC(=O)O	inactive	inactive	inactive	inactive	inactive		inactive	inactive			inactive			inactive			inactive		inactive	inactive
COCC(=O)O[C@]1(CCN(C)CCCc2nc3ccccc3[nH]2)CCc2cc(F)ccc2[C@@H]1C(C)C	10.7 µM (active)	2.37 µM (active)	4.22 µM (active)	4.73 µM (active)	10.7 µM (active)	inactive	9.44 µM (active)	1.5 µM (active)	1.88 µM (active)		9.52 µM (active)			26.6 µM (active)		7.5 µM (active)			13.3 µM (active)	26.6 µM (active)
CC=O	25.7 µM (active)	0.0717 µM (active)	0.057 µM (active)	0.0717 µM (active)	22.9 µM (active)		63.9 µM (active)	2.86 µM (active)	1.28 µM (active)		57.5 µM (active)			32 µM (active)				1.61 µM (active)	5.08 µM (active)	36 µM (active)
C[C@H]1O[C@@H](O[C@H]2[C@@H](O)C[C@H](O[C@H]3[C@@H](O)C[C@H](O[C@H]4CC[C@@]5(C)[C@H](CC[C@@H]6[C@@H]5C[C@@H](O)[C@]5(C)[C@@H](C7=CC(=O)OC7)CC[C@]65O)C4)O[C@@H]3C)O[C@@H]2C)C[C@H](O)[C@@H]1O	535 nM (active) and 97.8 nM (active) and 193 nM (active)	596 nM (active) and 344 nM (active) and 854 nM (active)	596 nM (active) and 172 nM (active) and 428 nM (active)	750 nM (active) and 217 nM (active) and 381 nM (active)	84.9 nM (active) and 15.5 nM (active) and 30.6 nM (active)		inactive				0.0195 µM (active)			inactive	338 nM (active) and 61.7 nM (active) and 136 nM (active)				inactive	inactive
S=P(N1CC1)(N1CC1)N1CC1	inactive	21.1 µM (active)	944 nM (active) and 319 nM (active)	26.6 µM (active) and 11.4 µM (active)	inactive		inactive	inactive		inactive	inactive	inactive	inactive	inactive			inactive	inactive	inactive	inactive
C/C=C/C=N/NC(=O)c1ccncc1	inactive	inactive	inactive	inactive	inactive		inactive	inactive			inactive			inactive			inactive		inactive	inactive
Cc1cccc(Br)c1	inactive	inactive	inactive	inactive	inactive		inactive	inactive	inactive		inactive			inactive			inactive		inactive	inactive
NC(=O)c1ccccc1N	inactive	inactive	inactive	inactive	inactive	inactive	inactive	inactive		inactive	inactive	inactive	inactive	inactive		inactive	inactive	inactive	inactive	inactive
NCCCCCCNCCCCCCN	inactive	7.57 µM (active)	6.75 µM (active)	5.36 µM (active)	inactive		inactive	inactive	inactive	inactive	inactive	inactive	inactive	inactive			inactive	inactive	inactive	inactive
CCCCCCCCCCCCCCCC	inactive	inactive	inactive	inactive	inactive		inactive		inactive	inactive	inactive	inactive		inactive			inactive	inactive	inactive	inactive
CCCCCCCCCC(=O)N(C)C	inactive	inactive	inactive	inactive	inactive		inactive		inactive		inactive			inactive			inactive			
CC(CN(C)C)CN1c2ccccc2CCc2ccccc21 (configuration not stated)	inactive	11.4 µM (active)	12.7 µM (active)		inactive		inactive	4.52 µM (active)	11.4 µM (active)	inactive	inactive	inactive	inactive				inactive	inactive		
C=CC(=O)OCC(O)COc1ccccc1 (configuration not stated)	38.9 µM (active)	24.3 µM (active)	27.3 µM (active)	30.6 µM (active)				54.5 µM (active)	48.6 µM (active)		inactive	inactive	inactive	inactive			inactive		68.6 µM (active)	61.1 µM (active)
COc1ccccc1OCCNCC(O)COc1cccc2[nH]c3ccccc3c12 (configuration not stated)	inactive	26.6 µM (active)	29.8 µM (active)	29.8 µM (active)		inactive		29.8 µM (active)		inactive	inactive	inactive			inactive				inactive	
CCCCCCCCCCCCCOP(=O)(O)O	inactive	inactive	inactive	inactive	inactive			inactive	inactive		inactive	inactive	inactive	inactive			inactive	inactive		inactive
COC(=O)NCCC[Si](OC)(OC)OC	inactive	61.1 µM (active)	68.6 µM (active)		inactive		inactive	inactive	inactive		inactive			inactive			inactive		inactive	inactive
NC1(c2ccc(-c3nc4ccn5c(=O)[nH]nc5c4cc3-c3ccccc3)cc2)CCC1	inactive	1.19 µM (active)	5.31 µM (active)	1.33 µM (active)				13.3 µM (active)	13.3 µM (active)			21.3 µM [activator] (active)	inactive	inactive					inactive	
CN(Cc1cc(Br)cc(Br)c1N)C1CCCCC1	inactive	10.6 µM (active)	6.68 µM (active)	10.6 µM (active)			inactive				inactive	inactive		inactive			inactive	inactive	inactive	inactive
Cc1c(-c2ccc(O)cc2)n(Cc2ccc(OCCN3CCCCCC3)cc2)c2ccc(O)cc12	inactive	11.9 µM (active)	13.3 µM (active)	13.3 µM (active)				9.44 µM (active)			inactive								0.0211 µM (active)	inactive
CCCCCCC(C)Nc1ccc(Nc2ccccc2)cc1 (configuration not stated)	49 µM (active)	17.2 µM (active)	15.4 µM (active)	17.2 µM (active)			inactive	61.1 µM (active)	43.3 µM (active)					inactive			inactive		inactive	inactive
S=C(SSSSSSC(=S)N1CCCCC1)N1CCCCC1	inactive	0.674 µM (active)	0.425 µM (active)	0.674 µM (active)	0.68 µM (active)		1.51 µM (active)			inactive		inactive	inactive	inactive			inactive		0.268 µM (active)	0.379 µM (active)
Cc1ccc2ccc3cccc4ccc1c2c34	inactive	inactive	inactive	inactive				inactive				inactive	inactive	inactive			inactive	inactive	inactive	inactive
CCCCCCOc1ccc(O)cc1	inactive	6.11 µM (active)	5.45 µM (active)	7.7 µM (active)		inactive	inactive	12.2 µM (active)	6.86 µM (active)			inactive	8.63 µM (active)	inactive	24500 nM (active)	inactive	inactive			
CC(C)c1cccc(C(C)C)c1N1C(=O)c2ccc(O)cc2C1=O	43.6 µM (active)	8.63 µM (active)	7.7 µM (active)	8.63 µM (active)	38.9 µM (active)		inactive		4.86 µM (active)										54.5 µM (active)	
CN(C)c1ccc(N=NS(=O)(=O)O)cc1	inactive	22.9 µM (active)	26.1 µM (active)	22 µM (active)		inactive	14.4 µM (active)		inactive							23.7 µM (active)	inactive			
CCN(CC)CCSC(=O)C(c1ccccc1)c1ccccc1	inactive	26.6 µM (active)	inactive		inactive		inactive		26.6 µM (active)		inactive	inactive	inactive	inactive			inactive		inactive	inactive
CC(C)N=C(N)/N=C(\N)Nc1ccc(Cl)cc1	inactive	3.59 µM (active)	12.7 µM (active)	10.1 µM (active)			inactive	inactive		inactive	inactive	inactive	inactive	inactive			inactive	inactive	inactive	inactive

From PubChem BioAssay (Tox21)
